# Laboratory results as given in PubChem BioAssay.
# Inconclusive results are not listed. The source made the active and inactive calls. Cut-off read from the data, not from the text of the source, unless noted: active = inhibition above about 80%; inactive = the rest.
# Legend:
# [1] = growth inhibition of DIPG glioma cells, dose response, cell-based, SU-DIPG-XVII, MIPE5.0, CellTiter-Glo, qHTS (AID 1347060; cut-off not given, nearly all actives have AC50 up to about 26 µM;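 note: cells exposed to compound for 48 hours before viability readout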); settings: SU-DIPG-XVII viability, CellTiter-Glo ATP luminescence
# [2] = growth inhibition of DIPG glioma cells, dose response, cell-based, SU-DIPG-XIII, MIPE5.0, CellTiter-Glo, qHTS (AID 1347064; cut-off not given, nearly all actives have AC50 up to about 23 µM;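 note: cells exposed to compound for 48 hours before the viability read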); settings: SU-DIPG-XIII viability, CellTiter-Glo ATP luminescence
# [3] = JHH-DIPG-1 glioma cell viability, MIPE5.0 library, CellTiter-Glo luminescence, qHTS (AID 1347067; cut-off not given, nearly all actives have AC50 up to about 26 µM;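 note: cells exposed to compound for 48 hours before readout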); settings: JHH-DIPG-1 glioma viability, CellTiter-Glo ATP luminescence
# [4] = LFS_MB_P medulloblastoma growth inhibition, cell-based, chromothripsis tumors, cisplatin or BGB combos (AID 1671449); settings: LFS_MB_P medulloblastoma cells;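 note: cells exposed for 96 hours; 0% = vehicle DMSO and 100% = killing by high DMSO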
# [5] = HDN33 neuroblastoma growth inhibition, cell-based, chromothripsis tumors, cisplatin or BGB combos (AID 1671450); settings: HDN33 neuroblastoma cells, stronger effect = higher value;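 note: cells exposed to compound for four days; 0% = vehicle DMSO and 100% = cell killing by high DMSO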
# [6] = ICB984 medulloblastoma cell growth inhibition, synergistic combos for chromothripsis tumors, cisplatin or BGB combos (AID 1671451; call rule not given here;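 note: cells exposed for 96 hours before readout; 0% = vehicle DMSO and 100% = killing by high DMSO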); settings: ICB984 medulloblastoma cells, drug combinations, stronger effect = higher value
# [7] = LFS_MB_1R medulloblastoma cell growth inhibition, synergistic combos for chromothripsis tumors, cisplatin or BGB combos (AID 1671452); settings: LFS_MB_1R medulloblastoma cells, stronger effect = higher value;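 note: cells exposed for 96 hours before readout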
# [8] = HTB85 osteosarcoma cell growth inhibition, synergistic combos for chromothripsis tumors, BGB or cisplatin IC20 combos (AID 1671453); settings: HTB85 osteosarcoma cells, drug combinations, stronger effect = higher value;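 note: cells exposed for 96 hours before readout; 0% = vehicle DMSO and 100% = high DMSO killing control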
# [9] = CRL2098 osteosarcoma cell growth inhibition, synergistic combos for chromothripsis tumors, BGB or cisplatin IC20 combos (AID 1671454); settings: CRL2098 osteosarcoma cells, drug combinations, stronger effect = higher value;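 note: cells exposed for 96 h before readout; 0% = vehicle DMSO and 100% = killing by high DMSO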
# [10] = HD-MB03 medulloblastoma cell growth inhibition, synergistic combos for chromothripsis tumors, BGB or cisplatin IC20 combos (AID 1671455; in the data active = inhibition above about 83%;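 note: 0% = vehicle DMSO and 100% = high DMSO as cytotoxic control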); settings: HD-MB03 medulloblastoma cells, stronger effect = higher value
# [11] = UWB1.289 ovarian carcinoma cell growth inhibition, synergistic combos for chromothripsis tumors, BGB or cisplatin combos (AID 1671456); settings: UWB1.289 ovarian carcinoma cells, stronger effect = higher value;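 note: cells exposed to compound for four days; 0% = vehicle DMSO and 100% = killing by high DMSO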
# [12] = LFS_MB_2R medulloblastoma cell growth inhibition, synergistic combos for chromothripsis tumors, cisplatin combos (AID 1671457); settings: LFS_MB_2R medulloblastoma cells, stronger effect = higher value;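 note: cells exposed to compound for four days before readout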
# [13] = MDA-MB-436 breast carcinoma cell growth inhibition, synergistic combos for chromothripsis tumors, BGB or cisplatin combos (AID 1671458; call rule not given here;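 note: cells exposed for 96 hours; 0% = vehicle DMSO and 100% = killing by high DMSO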); settings: MDA-MB-436 breast carcinoma growth inhibition, drug combinations, stronger effect = higher value
# [14] = UWB1.289_BRCA1 ovarian cancer growth, cell-based, BGB or cisplatin combinations (AID 1671459); settings: UWB1.289 BRCA1 ovarian carcinoma, drug combinations, stronger effect = higher value
# [15] = human astrocyte viability loss, single and combined drugs, cytotoxicity control for chromothriptic childhood tumor combination screen, cell-based, BGB or cisplatin IC20 combos (AID 1671460); settings: Human astrocytes, drug combinations, stronger effect = higher value;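 note: cells exposed to compounds for 96 hours before viability readout; 0% = vehicle and 100% = killing control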
# [16] = growth inhibition of BT084 medulloblastoma cells, cell-based, ICGC_MB145, cisplatin and BGB IC40 combos (AID 1671461); settings: drug combinations, stronger effect = higher value;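 note: cells exposed to drugs for 96 hours; 0% = vehicle DMSO and 100% = high DMSO full killing control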
# [17] = growth inhibition of RCMB18 medulloblastoma cells, cell-based, cisplatin and BGB IC40 combos (AID 1671462); settings: stronger effect = higher value;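 note: cells exposed to compound for four days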
# [18] = growth inhibition of CRL1545 osteosarcoma cells, cell-based, cisplatin and BGB IC20 combos (AID 1671464); settings: stronger effect = higher value;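 note: cells exposed to compound for 96 hours before readout; 0% = vehicle DMSO and 100% = high DMSO killing control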
# [19] = measured here: combination with BGB IC40, at 0.05 µM
# [20] = measured here: with BGB IC20 combination, at 0.5 µM
# [21] = measured here: with cisplatin IC20 combination, at 0.5 µM
# [22] = measured here: combination with cisplatin, at 0.5 µM
# [23] = measured here: combination with cisplatin, at 5 µM
structure (smiles),measurement,setting,value
O=C(CCCCCCNC(=O)c1cnc(N(c2ccccc2)c2ccccc2Cl)nc1)NO,AC50,[1],8.33 µM (active)
same,AC50,[2],3.72 µM (active)
same,AC50,[3],7.42 µM (active)
same,inhibition,"[4]; at 0.5 µM, stronger effect = higher value",-18.4% (inactive)
same,inhibition,"[4]; measured here: combination with BGB IC20, at 0.005 µM",-0.623%
same,inhibition,"[4]; measured here: combination with BGB IC40, at 0.005 µM",-22.7%
same,inhibition,[4]; [19],-0.542%
same,inhibition,"[4]; measured here: combination with cisplatin, at 0.5 µM, stronger effect = higher value",-15.1%
same,inhibition,"[4]; measured here: combination with cisplatin, at 5 µM, stronger effect = higher value",99.5%
same,inhibition,"[5]; BGB combo, at 5 µM",50.4%
same,inhibition,[5]; at 0.5 µM,18.7% (inactive)
same,inhibition,"[5]; cisplatin combo, at 5 µM",56.8%
same,inhibition,[5]; [20],15.8%
same,inhibition,[5]; [21],22.8%
same,inhibition,"[5]; single agent, at 5 µM",62.1%
same,inhibition,"[6]; BGB IC20 combo, at 0.005 µM",12.6%
same,inhibition,"[6]; BGB IC40 combo, at 0.005 µM",-39.2%
same,inhibition,"[6]; BGB IC40 combo, at 0.05 µM",39.9%
same,inhibition,[6]; at 0.5 µM,-20.1% (inactive)
same,inhibition,"[6]; cisplatin combo, at 0.05 µM",37.5%
same,inhibition,"[6]; cisplatin combo, at 0.5 µM",-17.2%
same,inhibition,"[6]; cisplatin combo, at 5 µM",-24.9%
same,inhibition,"[6]; measured here: 5 uM single agent, at 5 µM",-20.1%
same,inhibition,[7]; at 0.5 µM,-5.6% (inactive)
same,inhibition,[7]; [19],-9.58%
same,inhibition,[7]; [22],-15.4%
same,inhibition,[7]; [23],66.7%
same,inhibition,[8]; at 0.5 µM,-4.65% (inactive)
same,inhibition,"[8]; measured here: with BGB IC20, at 0.5 µM",-17.2%
same,inhibition,"[8]; measured here: with BGB IC20, at 5 µM",33.1%
same,inhibition,"[8]; measured here: with cisplatin IC20, at 0.5 µM",-7.92%
same,inhibition,"[8]; measured here: with cisplatin IC20, at 5 µM",47.7%
same,inhibition,"[8]; single agent, at 5 µM",54%
same,inhibition,[9]; at 0.5 µM,-36.3% (inactive)
same,inhibition,"[9]; measured here: combination with BGB at IC20, at 0.5 µM",-46.5%
same,inhibition,"[9]; measured here: combination with cisplatin at IC20, at 0.5 µM",-0.706%
same,inhibition,[10]; at 0.5 µM,7.2% (inactive)
same,inhibition,"[10]; measured here: combo with BGB at IC20, at 0.5 µM",-0.477%
same,inhibition,"[10]; measured here: combo with cisplatin at IC20, at 0.5 µM",8.58%
same,inhibition,[11]; at 0.5 µM,8.33% (inactive)
same,inhibition,"[11]; measured here: inhibition with BGB combination, at 0.05 µM",-28.3%
same,inhibition,"[11]; measured here: inhibition with cisplatin combination, at 0.05 µM",-17.7%
same,inhibition,[12]; at 0.5 µM,-16.9% (inactive)
same,inhibition,[12]; [22],-6.73%
same,inhibition,[12]; [23],81%
same,inhibition,[13]; at 0.5 µM,-11.7% (inactive)
same,inhibition,"[13]; measured here: BGB combination, at 0.5 µM",-16.5%
same,inhibition,"[13]; measured here: BGB combination, at 5 µM",16.3%
same,inhibition,"[13]; measured here: cisplatin combination, at 0.5 µM",-18%
same,inhibition,"[13]; measured here: cisplatin combination, at 5 µM",30.9%
same,inhibition,"[14]; BGB combination, concentration series, at 5 µM",70.5%
same,inhibition,[14]; at 0.5 µM,15.1% (inactive)
same,inhibition,"[14]; cisplatin combination, concentration series, at 5 µM",83%
same,inhibition,[15]; at 0.5 µM,10.7% (inactive)
same,inhibition,"[15]; measured here: combo with BGB IC20, at 0.5 µM",11.7%
same,inhibition,"[15]; measured here: combo with cisplatin IC20, at 0.5 µM",14%
same,inhibition,[16]; at 0.5 µM,2.48% (inactive)
same,inhibition,"[16]; cisplatin combination, at 0.5 µM",7.21%
same,inhibition,"[16]; cisplatin combination, at 5 µM",78.9%
same,inhibition,"[16]; measured here: BGB IC40 combination 0.05 uM, at 0.05 µM",-0.825%
same,inhibition,"[16]; single agent, at 5 µM",65%
same,inhibition,[17]; at 0.5 µM,-4.94% (inactive)
same,inhibition,"[17]; cisplatin combo, at 5 µM",64.2%
same,inhibition,"[17]; measured here: BGB IC40 combination, at 0.05 µM",-4.49%
same,inhibition,[17]; [22],5.58%
same,inhibition,"[17]; single agent, at 5 µM",31.8%
same,inhibition,[18]; at 0.5 µM,32.3% (inactive)
same,inhibition,[18]; [20],16.7%
same,inhibition,[18]; [21],40.1%
same,inhibition,"[18]; single agent, at 0.05 µM",-5.85%
same,inhibition,"[18]; single agent, at 5 µM",88.6%
